Screening results as filed in PubChem BioAssay.
Only some compounds are listed: those with a hit (about 2.4% of all), similar ones and a draw of the others.
D2 ag-1 = activates the human D2 dopamine receptor | P14416 | DiscoveRx PathHunter D2 beta-arrestin, luminescence, 90 min; 100% = 57 uM dopamine signal | activation, % (no concentration beside the values) | 0.084% of 360,000 active; in the data active = activation above about 40%; inconclusive = between about 15% and that limit
Target sequence (P14416 whole entry, looked up): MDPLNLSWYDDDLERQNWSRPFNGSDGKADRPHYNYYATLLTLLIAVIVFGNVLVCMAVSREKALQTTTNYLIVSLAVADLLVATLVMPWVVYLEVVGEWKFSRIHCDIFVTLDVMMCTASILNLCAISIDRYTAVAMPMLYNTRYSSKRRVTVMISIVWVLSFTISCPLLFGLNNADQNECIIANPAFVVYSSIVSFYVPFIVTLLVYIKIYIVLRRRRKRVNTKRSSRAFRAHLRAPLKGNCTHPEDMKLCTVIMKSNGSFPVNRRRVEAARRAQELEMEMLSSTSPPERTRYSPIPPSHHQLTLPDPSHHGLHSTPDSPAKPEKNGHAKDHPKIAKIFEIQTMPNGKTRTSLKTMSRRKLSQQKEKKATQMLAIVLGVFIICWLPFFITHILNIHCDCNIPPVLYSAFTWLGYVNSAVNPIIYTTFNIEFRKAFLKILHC
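DiscoveRx PathHunter D2 beta-arrestin cells (2,100/well) attached overnight, then compound-stimulated 90 min at 37 C in HBSS/10 mM HEPES/0.1% Tween-20 buffer; beta-galactosidase complementation read by luminescence after 1 h at ambient temperature. Dopamine 57 uM final (EC100) as control.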
D2 antagonist = antagonists of human D2 dopamine receptor | P14416 | HEK293 TREx D2 cells, calcium flux, dopamine EC80 | inhibition, % at 10 µM | 2% of 340,000 active; in the data active = inhibition above about 30%; inactive = below that, where a call was filed; also: 0% is about no effect
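HEK293 T-REx D2 cells, tet-induced, calcium dye no-wash. Cpd pintool add, 180 s kinetic, then EC80 DA, 180 s kinetic. Ca flux read.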
D2 PAM-1 = D2 dopamine receptor (human) potentiation; HEK293 T-REx D2, calcium flux, EC20 dopamine potentiation; potentiation, % at 10 µM; 0.34% of 340,000 active;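 active = potentiation over 3 SD above the plate norm, cut at about 30% in these data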; also: 0% is about no effect
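Primary screen. Calcium kinetics in induced HEK293 T-REx D2 cells: compound pre-addition 180 s, EC20 dopamine, 180 s more.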
D2 ag-2 = activates the human D2 dopamine receptor. AID 485358. 0.53% of 340,000 active. activation, % at 2 µM. HEK293 T-REx D2 cells, calcium flux agonist mode. P14416;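 active = activation over 3 SD above normal in the single-dose calcium agonist read, cut at about 30% in these data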; also: 0% is about no effect
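Calcium-flux readout, 1 cycle/sec over 180 s following compound pin transfer, in inducible HEK293 Trex D2 cells (force-coupled); dopamine controls included. Positive calcium responses during this window marked compounds as potential agonists.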
D2 PAM-2 = human D2 receptor positive allosteric modulation. potentiation, % (no concentration beside the values). 0.23% of 360,000 active. AID 624464. DiscoveRx D2 beta-arrestin cells, luminescence, 90 min; 100% = 57 uM dopamine signal. P14416; in the data active = potentiation above about 50%; inconclusive = mostly about 30% to 49%
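PathHunter beta-arrestin assay in DiscoveRx D2 cells. Compounds were added with an EC20 of dopamine (50 nM final) for 90 min at 37 deg C. Luminescence was read 1 h after detection reagent, with 57 uM dopamine as the EC100 control.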
Numbers without * were called inactive; ? = inconclusive; nt = not tested or not shown.

SMILES	D2 ag-1	D2 antagonist	D2 PAM-1	D2 ag-2	D2 PAM-2
CSc1ncc(C(=O)Nc2ccc(Cl)cc2C(=O)c2ccccc2)c(C)n1	nt	nt	-0.7	-1.1	nt
Cc1cccc(CS(=O)(=O)Cc2ccc(C(=O)N3CCC4(CC3)OCCO4)o2)c1	-3.5	39.8*	11.2	-0.9	15.9
Cc1ccc(S(=O)(=O)N(C)C)cc1NC(=O)C(C)[N+]12CCN(CC1)CC2 (stereo not given)	-3.8	31.7*	-6.2	-7.2	5.4
CN1CCN(Cc2nc3ccccc3n2C)CC1	-2.7	-2.8	3.2	2.2	3.7
COc1ccc2c(CN3CC=C(c4ccccc4)CC3)cc(=O)oc2c1	-1.7	1.6	-5.2	0.3	-21.1
Cc1sc2ncn(CC(=O)N3CCC4(CC3)OCCO4)c(=O)c2c1C	-1.7	9.7	30.0*	0.2	1.2
Cc1nnc(NC(=O)c2cccn(Cc3cccc([N+](=O)[O-])c3)c2=O)s1	nt	nt	13.0	-0.7	nt
COc1cc(OC)c(OC)cc1CN1CCN(C(=O)COc2ccc3ccccc3c2)CC1	-5.6	-13.3	-4.6	0.2	-9.5
CCC1(c2ccccc2)C(=O)N(C)C(=O)N(C)C1=O	1.6	34.0*	-14.9	0.6	-5.7
COc1cc2c(cc1O)[C@@H]1Cc3ccc(OC)c(O)c3CN1CC2	9.0	75.2*	-11.6	-0.9	-4.6
O=S1(=O)N(Cc2ccccc2)CCCN1Cc1ccc(F)cc1Cl	nt	nt	-4.3	0.4	nt
CCSc1nnc(NC(=O)c2cccn(Cc3ccc(Cl)cc3)c2=O)s1	nt	nt	-5.4	1.1	nt
Cc1ccc(S(=O)(=O)N(c2cc(Cl)c(O)c(Cl)c2)P(=O)(OC(C)C)OC(C)C)cc1	2.7	4.8	30.8*	0.3	-7.9
CC(=O)OCC[N+](C)(C)C	-4.1	-16.5	5.9	45.2*	0.8
CSCCC(c1nnnn1Cc1ccccc1)N1CCC(n2c(=O)[nH]c3ccccc32)CC1 (stereo not given)	-0.6	nt	nt	nt	?
Cc1cc(NC(=O)c2cccn(Cc3cccc([N+](=O)[O-])c3)c2=O)no1	nt	nt	8.1	0.3	nt
Cc1ccc(CN2C3CCCC2CC(NC(=O)Nc2cccc(F)c2)C3)cc1 (stereo not given)	-2.3	75.0*	-28.4	1.1	-26.1
Cc1cccc(NC2=NCCCS2)c1C	1.9	38.4*	-9.9	0.5	-6.0
CCc1ccc(NC(=O)c2cccn(Cc3cccc([N+](=O)[O-])c3)c2=O)cc1	nt	nt	-1.2	15.4	nt
Cc1cccc(-n2c(/C=C/c3c[nH]c4ccccc34)nc3ccccc3c2=O)c1	nt	nt	4.3	nt	nt
CC(C)[C@@]1(NC(=O)[C@@H]2C=C3c4cccc5[nH]cc(c45)C[C@H]3N(C)C2)O[C@@]2(O)[C@@H]3CCCN3C(=O)[C@H](Cc3ccccc3)N2C1=O	nt	80.2*	-28.7	64.3*	nt
Nc1ccc2ccc3cccc[n+]3c2c1	-0.9	1.4	2.7	31.1*	4.2
COc1ccc(Br)cc1C1SCC(=O)Nc2c1c(C)nn2-c1ccccc1C (stereo not given)	nt	nt	-5.5	nt	nt
CCCC(CCC)C(=O)OC[N+](C)(C)CCOC(=O)C(O)(c1ccccc1)C1CCCC1 (stereo not given)	-5.4	39.1*	-3.6	-1.4	-10.6
CC1CCC2[C@@H](C)C(=O)OC3O[C@]4(C)CCC1C32OO4 (stereo not given in full)	?	nt	nt	nt	53.0*
SMILES	D2 ag-1	D2 antagonist	D2 PAM-1	D2 ag-2	D2 PAM-2
CCCCc1ccc(NC(=O)c2cccn(Cc3ccc(Cl)cc3)c2=O)cc1	nt	nt	-3.5	nt	nt
Cc1cc(C)cc(OCC(=O)Nc2ccc(Cl)cc2C(=O)c2ccccc2)c1	nt	nt	-7.6	-1.5	nt
Cc1cc(OCC(=O)N2CCN(CCc3ccccn3)CC2)cc(C)c1Cl	nt	nt	nt	-1.8	nt
Cc1ccc(NC(=O)Cn2cc(C(=O)c3ccccc3)c3ccccc32)cc1	nt	nt	6.9	-0.2	nt
C[C@H]1OC[C@@H](C[N+](C)(C)C)O1	-6.5	13.4	-6.3	40.4*	0.6
Cc1cccc(CN2CC=C(c3noc(CCC(=O)Nc4ccc(C)c(F)c4)n3)CC2)c1	nt	nt	-7.3	0.6	nt
COc1cccc(C2SCC(=O)Nc3c2c(C)nn3-c2ccc(C)c(Cl)c2)c1OC (stereo not given)	nt	nt	0.1	nt	nt
CN1CCN(c2ncnc(Cl)c2N)CC1	-4.2	-17.4	-19.7	0.8	-11.5
Cc1ccsc1C(=O)C1CCCN(Cc2c(C)nn(C(C)C)c2C)C1 (stereo not given)	-2.2	57.5*	-18.4	-0.6	-11.8
CCOc1ccc(CN(CCc2ccc3c(c2)OCO3)Cc2cccc(C)c2)cc1	nt	nt	-22.8	nt	nt
COc1ccc(C2CN(C)CC2C(=O)c2ccc(F)cc2)cc1Cl (stereo not given)	-0.2	69.0*	-35.3	-0.5	-13.1
CCN(CC)c1ccc(CN2CC=C(c3ccc(F)cc3)CC2)cc1	-1.3	40.7*	-23.8	0.0	-44.1
Cc1ccc(C2CC3CCC(C2)N3Cc2ccccc2F)cc1 (stereo not given)	0.9	67.8*	-29.9	-0.6	-14.0
CN1CCC(OC(=O)C2c3ccccc3Oc3ccccc32)CC1	-3.1	33.2*	-18.4	0.7	-33.9
COc1ccc(-n2nnnc2C(CCc2ccccc2)N2CCC(n3c(=O)[nH]c4ccccc43)CC2)cc1 (stereo not given)	?	nt	nt	nt	27.2
COc1ccc(CN2CCCC(C(=O)c3sccc3C)C2)cc1O (stereo not given)	4.9	41.0*	-16.9	0.5	-7.8
CCC(C)N1C(=O)NC(=O)C2(Cc3c(ccc4ccccc34)N(C)C2)C1=O (stereo not given)	7.5	-26.8	9.8	-0.6	76.5*
CCN1CCN(c2ccc(N)c(C)c2)CC1	-1.9	49.4*	-9.1	0.0	-12.4
COc1ccc(CC2c3cc(OC)c(OC)cc3CCN2C)cc1OC (stereo not given)	6.1	nt	nt	nt	-5.9
CCCn1cc2c3c(cccc31)C1CC(C)CN(C)C1C2 (stereo not given)	nt	86.6*	-28.7	38.9*	nt
CC(C)Oc1ccc(CCN)cc1Cl	0.7	7.8	-6.2	1.1	-14.1
CCN1C(=O)NC(=O)/C(=C/c2cc(C)n(-c3sc(C)c(C)c3C#N)c2C)C1=O	0.1	-24.3	44.2*	-1.5	11.2
COc1ccc(OC)c(NC(=O)Cn2cc(C(=O)c3ccccc3F)c3ccccc32)c1	nt	nt	-5.7	0.1	nt
